Reference: PubChem BioAssay (NCI)
About 83,000 compounds went through this panel and 20% of them were active in at least one assay; those are over-represented in the sample as a whole.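 A percent growth of 40 corresponds to 60% growth inhibition; 0 means no net growth; -100 means all cells died. Active threshold: below 10.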 Unmarked numbers belong to inactive results. Active and inactive are the calls of the source.

Tests used:
Experiment in all cases: NCI-60 one-dose screen, 48 h (100 = growth as untreated, 0 = no growth, -100 = all killed)
Settings in all cases: 10 µM unless noted
HCT-15 colon = test system: HCT-15 colon
HT29 colon = test system: HT29 colon
SNB-75 CNS = test system: SNB-75 CNS
SNB-19 CNS = test system: SNB-19 CNS
U251 CNS = test system: U251 CNS
PC-3 prostate = test system: PC-3 prostate
SK-MEL-5 melanoma = test system: SK-MEL-5 melanoma
UACC-62 melanoma = test system: UACC-62 melanoma
LOX IMVI melanoma = test system: LOX IMVI melanoma
SK-MEL-28 melanoma = test system: SK-MEL-28 melanoma

Row | Compound | growth (HCT-15 colon) | growth (HT29 colon) | growth (SNB-75 CNS) | growth (SNB-19 CNS) [%] | growth (U251 CNS) | growth (PC-3 prostate) [%] | growth (SK-MEL-5 melanoma) | growth (UACC-62 melanoma) | growth (LOX IMVI melanoma) | growth (SK-MEL-28 melanoma)
1 | COc1ccc(C/C(C)=C(/c2ccc(OCCN(C)C)cc2)c2ccc(OC(=O)NCc3ccccc3)cc2)cc1 | 24.3% | -13.7% (active) | 77.7% | 85.6 | 45.7% | 68.4 | 63.1% | 69.3% | -12% (active) | 54.6%
2 | CCCCCCCCCCC(CN(CC)CC)C(O)c1ccccc1 (stereo not given) | 13.5% | -2.44% (active) | 49.4% | 51.5 | 12.9% | 25.9 | -93.8% (active) | -44.3% (active) | -82% (active) | -61.6% (active)
3 | OB1OCc2cc(/C=C/c3cccc(C(F)(F)F)c3)ccc21 | 17.8% | 25.9% | -19.3% (active) | 20.8 | 0.414% (active) | 23.6 | -14.1% (active) | 19.9% | -72.5% (active) | 45.5%
4 | Cc1ccc2c(c1)=C/C(=C\c1cc(-c3ccccc3)oc1O)C(=O)N=2 | 97.6% | 108% | 93.5% | 107 | 109% | 96.3 | 105% | 101% | 94.4% | 104%
5 | CCc1ccc(CCCC(=O)O)cc1 | 101% | 101% | 87.9% | 95.7 | 101% | 96.8 | 102% | 96.8% | 99.5% | 108%
6 | O=C(N/N=C/c1ccc(Cl)cc1)c1[nH]c2ccc(Cl)cc2c1-c1ccccc1 | 11.2% | 19.4% | 70.5% | 15.1 | 10.4% | 17.2 | -36.6% (active) | 30.7% | 19% | 93.3%
7 | COC(=O)/C=C1/SC(=Nc2cccc(OC)c2)N(CCc2c[nH]c3ccc(O)cc23)C1=O | 26.4% | 92% | 71% | 54.3 | 45.4% | 46 | 63.6% | 53.4% | 23.5% | 70.9%
8 | c1cc2c(ccc3[nH]c(-c4ccc5[nH]ncc5c4)c4c(c32)CCCC4)n1 | 61.6% | 51.7% | 62.1% | 44.5 | 36.8% | 28.4 | 61.7% | 54.6% | 61.5% | 67.3%
9 | N#CC(C#N)N=Nc1ccc(Br)cc1 | 16.8% | 20.9% | 94.2% | 96.3 | 83.4% | 19.1 | 77.9% | 37.4% | 60.1% | 43.8%
10 | Cn1cc(-c2csc(-c3c[nH]c4ccccc34)n2)c2cnccc21 | -59.7% (active) | -1.85% (active) | 80.6% | 48.8 | -25.2% (active) | 48.4 | 51.9% | -52.7% (active) | -84.9% (active) | -51.5% (active)
11 | O=S(=O)(c1ccccc1)n1cc2c(c1)-c1nc(Nc3ncccn3)sc1CC2 | 68.7% | 66.2% | -16% (active) | 78.5 | 46.2% | 65.5 | 35.4% | 63.6% | 10.1% | 73.9%
12 | CCCC/C(CC)=N\NS(=O)(=O)c1ccc([N+](=O)[O-])cc1 | 107% | 106% | 90.4% | 95.2 | 88.6% | 84.5 | 98.2% | 98.5% | 94.2% | 108%
13 | O=C1/C(=C\c2ccc3nccnc3c2)SC(=S)N1CCc1ccc(O)cc1 | 78.3% | 112% | 66% | 94 | 99.3% | 89.7 | 98.7% | 84.5% | 79.4% | 103%
14 | O=c1c2cccc3c(N4CCCC4)ccc(c32)c2nc3ccccc3n12 | 78.6% | 77.8% | 73% | 76 | 64.7% | 67.9 | 64.5% | 62.6% | 51.7% | 90.9%
15 | O=C(Nc1ccc(Oc2cccc(Cl)c2)c(Cl)c1)c1cnccn1 | 23.3% | 2.14% (active) | -20.9% (active) | 33.5 | 16.5% | 11.1 | 25.8% | 28.4% | 29.9% | 64.9%
